The structures appear in SMILES notation. The campaign covered roughly 370,000 compounds. About 520 (0.14%) were called active. Cut-off read from the data, not from the text of the source: active = activation above about 40%; inactive = the rest. The entries come from a sample that favours actives as a whole.

Drawing on PubChem BioAssay AID1671463 (Sanford-Burnham Center for Chemical Genomics, 2021), this text covers activation for 59 compounds.

For the test, the target named is Atrial natriuretic peptide receptor 1 (Homo sapiens) (UniProt P16066). Nature of the test: GC-A stimulated cGMP production enhancers – HEK293 GC-A cells, cGMP TR-FRET, EC30 ANP, primary screen (AID 1671463). Particulars: at 10 µM, stronger effect = higher value, 0% at EC30 ANP, 100% saturating ANP.
Sequence of Atrial natriuretic peptide receptor 1 (Homo sapiens) (P16066 whole entry, looked up): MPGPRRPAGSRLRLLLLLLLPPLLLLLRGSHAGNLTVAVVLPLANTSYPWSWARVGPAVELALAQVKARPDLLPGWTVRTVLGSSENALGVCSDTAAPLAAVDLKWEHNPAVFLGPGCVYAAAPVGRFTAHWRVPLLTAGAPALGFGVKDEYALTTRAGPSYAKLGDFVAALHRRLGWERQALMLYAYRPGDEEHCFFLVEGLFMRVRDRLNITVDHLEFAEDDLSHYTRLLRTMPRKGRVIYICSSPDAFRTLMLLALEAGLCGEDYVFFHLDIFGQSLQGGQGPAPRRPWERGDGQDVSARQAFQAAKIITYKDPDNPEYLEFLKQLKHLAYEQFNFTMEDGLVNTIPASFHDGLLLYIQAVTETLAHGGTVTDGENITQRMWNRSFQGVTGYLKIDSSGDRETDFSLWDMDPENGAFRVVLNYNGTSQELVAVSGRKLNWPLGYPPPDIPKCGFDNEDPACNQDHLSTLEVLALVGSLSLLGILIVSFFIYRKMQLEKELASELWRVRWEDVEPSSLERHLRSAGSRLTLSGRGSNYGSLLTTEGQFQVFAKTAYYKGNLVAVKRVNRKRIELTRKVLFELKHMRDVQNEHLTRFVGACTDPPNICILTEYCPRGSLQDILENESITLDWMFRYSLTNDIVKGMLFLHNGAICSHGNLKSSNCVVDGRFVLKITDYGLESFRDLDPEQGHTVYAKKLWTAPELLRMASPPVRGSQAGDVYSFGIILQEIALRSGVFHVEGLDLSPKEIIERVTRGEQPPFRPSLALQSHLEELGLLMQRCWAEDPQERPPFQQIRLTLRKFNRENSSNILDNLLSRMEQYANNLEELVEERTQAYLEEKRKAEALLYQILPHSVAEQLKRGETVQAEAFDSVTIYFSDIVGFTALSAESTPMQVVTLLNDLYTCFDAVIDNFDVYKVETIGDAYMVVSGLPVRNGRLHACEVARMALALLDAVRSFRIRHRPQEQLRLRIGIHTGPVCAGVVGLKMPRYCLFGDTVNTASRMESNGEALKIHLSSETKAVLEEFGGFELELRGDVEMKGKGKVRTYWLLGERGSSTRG
For `CC(=O)OCCN1CCCC12CCC(c1ccccc1)CC2` (centres undefined), the activation is 4.33% (inactive).

`COc1cc(/C=C2/C(=O)ON=C2C)ccc1OCc1cccc(F)c1`: the activation was 52.6% (active).

Take `CCCCOc1ccc(N(CC(=O)NCC2CCCO2)C(=O)CCC(=O)Nc2cc(C)ccn2)cc1` (centres undefined): the activation was 0.77% (inactive).

For `CC[n+]1cc(C)ccc1/C=C/c1ccc(N(C)C)cc1`, the activation is -28.2% (inactive).

Take `CC1(C)Cc2nc3sc4c(SCC(=O)NC(c5ccccc5)c5ccccc5)ncnc4c3cc2CO1`: the activation is 52.8% (active).

`CC(C)COC(=O)n1c(=O)oc2ccc(S(=O)(=O)N3CCCCC3)cc21`: the activation is 0.62% (inactive).

As to `COC(=O)[C@@H](NC(=O)Nc1cc(Cl)ccc1C)C(C)C`, the activation is 4.54% (inactive).

`CC1CCCC(N2CCN(C(=O)c3ccc(F)cc3)CC2)C1` (centres undefined): the activation was 5.28% (inactive).

`CC(=O)c1ccc(S(=O)(=O)NC2CC(=O)N(c3ccc4c(c3)OCCO4)C2)cc1` (centres undefined): the activation was 4.47% (inactive).

As for `Cc1cc(=O)n2nc(N3CCC(C(=O)Nc4c(F)c(F)c(F)c(F)c4F)CC3)sc2n1`, the activation is 0.6% (inactive).

On to `COC(=O)COc1ccc2c(=O)c(Oc3ccccc3Br)coc2c1`, for which the activation is 46.5% (active).

With `CCOc1cc(/C=N/O)ccc1OCc1ccccc1F`, the activation was -0.44% (inactive).

For `CN(C)CCCn1c(SCCN2C(=O)c3ccccc3C2=O)nc2ccccc2c1=O`, the activation is -1.16% (inactive).

As for `C=C1CCN([C@H](C(=O)NCc2cc(OC)c(OC)c(OC)c2)C(C)C)S(=O)(=O)c2ccccc21`, the activation is 4.37% (inactive).

As for `CCCCOc1ccc(NC(=O)[C@@H]2CCCN2C(=O)C2CCN(S(=O)(=O)c3ccc(C)cc3)CC2)cc1`, the activation is 2.31% (inactive).

Turning to `CCOc1ccccc1NC(=O)C1CCC(CNc2c(N3CCOCC3)c(=O)c2=O)CC1` (centres undefined), the activation was 0.11% (inactive).

For the compound `O=C1C=C(c2ccnc3cc(Cl)ccc23)C[C@@H](c2ccc3c(c2)OCO3)C1`, the activation was 0.61% (inactive).

As to `COc1ccnc2c1c(=O)n(Cc1cccc(F)c1)c(=O)n2C`, the activation was 8.86% (inactive).

In the case of `COc1ccccc1-n1nnnc1S(=O)(=O)Cc1ccc(Cl)cc1`, the activation was 0.71% (inactive).

Regarding `Cn1c(=O)c2c(nc(N/N=C/c3cccs3)n2Cc2ccc(Br)cc2)n(C)c1=O`, the activation is 18.6% (inactive).

`Cc1ccn(-c2cccc(-n3ccc(C)n3)n2)n1`: the activation is 5.87% (inactive).

Turning to `Cc1nc(-c2nnc(SCC(=O)Nc3cc(C(F)(F)F)cc(C(F)(F)F)c3)n2C)cs1`, the activation was 1.31% (inactive).

In the case of `CC(=O)NC(c1cccs1)c1cc(Br)c2cccnc2c1O` (centres undefined), the activation is -1.9% (inactive).

Consider `O=C(Nc1cccc(Br)c1)C1CC(=O)N(C2CCCC2)C1` (centres undefined), for which the activation is 0.08% (inactive).

For the compound `CCCc1cc(=O)[nH]c(SCC(=O)c2c(N)n(CC(C)C)c(=O)n(C)c2=O)n1`, the activation was -6.69% (inactive).

`COc1ccccc1C(=O)N(C1=NC(C)CS1)c1ccc(Cl)cc1` (centres undefined): the activation is -15.5% (inactive).

For `O=C(Oc1ccc2c(c1)CCC2)N1CCOCC1`, the activation was 4.74% (inactive).

Regarding `CCC(=O)Nc1ccc(Nc2nc(Cl)nc(Nc3ccc(NC(=O)CC)cc3)n2)cc1`, the activation was 41.8% (active).

On to `COc1cc(NC(=O)c2ccc(CNc3c(N4CCCC4)c(=O)c3=O)cc2)cc(OC)c1OC`, for which the activation was -2.1% (inactive).

Consider `CSCCC(Nc1ccc(S(=O)(=O)N2CCOCC2)cc1[N+](=O)[O-])C(=O)OCC(=O)N(C(C)C)C(C)C` (centres undefined), for which the activation was 3.61% (inactive).

On to `C[C@H](NS(=O)(=O)c1ccc(Cl)cc1)C(=O)OCC(=O)N1CCOCC1`, for which the activation was 7.01% (inactive).

Consider `Cn1nc(C(F)(F)F)cc1-c1ccc(/C=C(\C#N)C(=O)c2cccc(C(F)(F)F)c2)s1`, for which the activation is 25.6% (inactive).

Turning to `CCOc1ccc(NC(=O)CSc2ncnc3c2sc2ccccc23)cc1`, the activation is 38.7% (inactive).

With `Cc1ccccc1CN1CCCCC(NC(=O)c2cccc(C#N)c2)C1=O` (centres undefined), the activation was 1.67% (inactive).

For the compound `Cc1ccc(C(=O)NC(=S)Nc2ccc3[nH]c(=O)[nH]c3c2)cc1C`, the activation is -4.45% (inactive).

Turning to `COc1cc(F)c(C2=CC(=O)CC(C)(C)C2)cc1F`, the activation was 0.01% (inactive).

As to `COc1ccc(NC(=S)SC)cc1OC`, the activation is 1.77% (inactive).

Consider `O=c1c2ccccc2c(-c2ccc(Br)cc2)nn1Cc1ccccc1`, for which the activation is 1.66% (inactive).

With `C#CCN([C@H](C(=O)OC)C(C)CC)S(=O)(=O)c1ccccc1Br` (some centres undefined), the activation was -4.19% (inactive).

With `CC(C)CCSc1ncnc2c1oc1nc3c(cc12)COC(C)(C)C3`, the activation was -1.1% (inactive).

Turning to `CN(C)/C(=N\OC(=O)c1ccccc1)c1nonc1N`, the activation was -2.63% (inactive).

As for `O=C(O)CCSc1nnc(-c2ccccc2)n1-c1ccccc1`, the activation was 4.68% (inactive).

Consider `CCOc1ccc(Oc2c(Cl)cnn(-c3ccc(C)cc3)c2=O)cc1`, for which the activation was 4.6% (inactive).

`CN(CC(=O)Nc1c(Cl)cccc1Cl)C(=O)c1ccncc1`: the activation was 3.63% (inactive).

For the compound `CCCc1nn(C)c2c(=O)[nH]c(-c3cc(S(N)(=O)=O)ccc3OCC)nc12`, the activation is 53.2% (active).

For the compound `CC1(C)CC(=O)c2cnc3nc4ccccc4n3c2C1`, the activation is 1.08% (inactive).

As for `CS(=O)(=O)c1ccc2nc(NC(=O)c3ccc(N4CCCC4=O)cc3)sc2c1`, the activation is 62.2% (active).

With `COc1cc(/C=C2/C(=O)ON=C2C)ccc1OCc1ccccc1F`, the activation was 51.8% (active).

As for `CCc1nc2c(OCc3cccc(OC)c3)cccn2c1N(C)C(=O)C(C)C`, the activation was -2.25% (inactive).

For `COc1ccc2occ(C(=O)c3ccc(N=C(C)N(C)C)cc3)c2c1`, the activation was -4.34% (inactive).

As for `CC(C)C[C@H](NC(=O)[C@@H]1O[C@H]1C(=O)O)C(=O)NCCCCN=C(N)N`, the activation is 2.77% (inactive).

For the compound `COc1ccc(CCNC(=O)CSc2nc3c([nH]2)c(=O)n(C)c(=O)n3C)cc1`, the activation was -1.99% (inactive).

For the compound `Cn1c2ccccc2c2cc(/C=C(\NC(=O)c3ccccc3)C(=O)NCC(=O)O)ccc21`, the activation was 1.03% (inactive).

As to `CCCC(C(=O)N1CCOCC1)N1C(=O)C2C3C=CC(C3)C2C1=O` (centres undefined), the activation was 2.35% (inactive).

Turning to `CCn1c(CSc2nc(C)cc(C)n2)nnc1SCC(N)=O`, the activation is -2.17% (inactive).

Consider `Cc1ccccc1CN(c1ccc(C(=O)NCC2CCCO2)cc1)S(C)(=O)=O` (centres undefined), for which the activation is 2.8% (inactive).

Turning to `CSc1sc(C(=O)NNC(=O)c2ccc(Cl)cc2)c2c1C=CCC2`, the activation was -1.84% (inactive).

For `CC(=O)Nc1cc(-c2ccccc2N(C)C)cn2c(-c3ccc(F)c(Cl)c3)cnc12`, the activation was 3.6% (inactive).

Turning to `O=C(O)C1CCCN1S(=O)(=O)c1ccc(Br)cc1` (centres undefined), the activation was 3.81% (inactive).
